Results: PubChem BioAssay (NCATS)
Results filed as inconclusive are left out. Activity calls are given as the source filed them. Unless noted, the call rests on the fitted dose curve. Numbered stars: 1 amine (or outer) side, 2 acyl side, 3 side chain; on linkers, the order of the positions; unused ones are H or OH. Bridge positions count the residues as written; N and C are the ends. Square brackets hold non-standard residues; d marks the D form. Peptide text beside a SMILES is read from it. I, II: the chains in the order shown. Actinocin(9to1) = Cc1c2oc3c(C)ccc(C(=O)[*:1])c3nc-2c(C(=O)[*:2])c(N)c1=O; NMeV = CN[C@H](C(=O)O)C(C)C; Sar = CNCC(=O)O

Test: Primary qHTS for small molecule stabilizers of the endoplasmic reticulum resident proteome: Secreted ER Calcium Modulated Protein (SERCaMP) assay (AID 1508630; active means well fitted inhibition curve with a large enough effect; further: on the % scale 0 is the no-effect control and ±100 the full control effect)
Settings: SH-SY5Y GLuc-SERCaMP (Gaussia luciferase released on ER calcium loss) secretion, thapsigargin, luminescence; series mostly up to 38.4 µM; activity change, negative = inhibition: at the top concentration
How it was run: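 The SH-SY5Y reporter protocol was run at 3 concentrations up to 38.3 uM (primary) or 11 concentrations (follow-up): 16 h compound, 100 nM thapsigargin for 4 h, then extracellular luciferase luminescence.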
In the case of `CCOc1ccc(NC(=O)CC(C)O)cc1` (stereo not drawn), the “activity change, negative = inhibition” value is reported as -9.88% (inactive).
In the case of `CCCCC1=NC2(CCCC2)C(=O)N1Cc1ccc(-c2ccccc2-c2nn[nH]n2)cc1`, the Potency is reported as “inactive”.
For `N[C@@H](CCC(=O)N[C@@H](CS)C(=O)NCC(=O)O)C(=O)O`, the “activity change, negative = inhibition” value was -23.7% [at 21.6 µM] (inactive).
For `O=S1(=O)c2cccc3cccc(c23)N1CCCN1CCN(c2ccc(F)cc2)CC1`, the Potency was “inactive”.
In the case of `COC(=O)CCc1ccc(OCC(O)CNC(C)C)cc1` (stereo not drawn), the “activity change, negative = inhibition” value is reported as 39.7% (inactive).
With `Cc1c(F)c(N2CCNC(C)C2)cc2c1c(=O)c(C(=O)O)cn2C1CC1` (stereo not drawn) the “activity change, negative = inhibition” value was -18.3% (inactive).
In the case of `CC(O)C(=O)O` (stereo not drawn), the “activity change, negative = inhibition” value is reported as -3.31% (inactive).
For `COc1cc(C(=S)N2CCOCC2)cc(OC)c1OC`, the “activity change, negative = inhibition” value was -9.79% (inactive).
For `Cc1ncc(CSSCc2cnc(C)c(O)c2CO)c(CO)c1O`, the “activity change, negative = inhibition” value was -25.8% (inactive).
For `CCn1cc(C(=O)O)c(=O)c2cnc(N3CCCC3)nc21`, the activity change, negative = inhibition was -14.1% [at 7.35 µM] (inactive).
With `CN=C(NC#N)Nc1ccc(C2=NNC(=O)CC2C)cc1` (stereo not drawn) the Potency was “inactive”.
With `Cc1cccc(C)c1NC(=O)CN1CCN(CCCC(c2ccc(F)cc2)c2ccc(F)cc2)CC1` the “activity change, negative = inhibition” value was 11.5% (inactive).
With `CN1C(CCl)Nc2cc(Cl)c(S(N)(=O)=O)cc2S1(=O)=O` (stereo not drawn) the “activity change, negative = inhibition” value was -19.2% (inactive).
For `CC(O)(P(=O)(O)O)P(=O)(O)O`, the “activity change, negative = inhibition” value was -2.33% (inactive).
For `c1ccc(CNCCNCc2ccccc2)cc1`, the “activity change, negative = inhibition” value was 23.6% (inactive).
In the case of `COc1c(C)c2c(c(O)c1C/C=C(\C)CCC(=O)O)C(=O)OC2`, the “activity change, negative = inhibition” value is reported as 2.62% (inactive).
For `CCC(C(=O)OCCN(CC)CC)c1ccccc1` (stereo not drawn), the “activity change, negative = inhibition” value was -16.1% (inactive).
In the case of `CC(=O)N/N=C/c1ccc([N+](=O)[O-])o1`, the “activity change, negative = inhibition” value is reported as -16.1% (inactive).
With `Oc1cc(O)c2c(c1)O[C@H](c1ccc(O)c(O)c1)[C@H](O)C2` the “activity change, negative = inhibition” value was -28.4% (inactive).
With `COc1cccc2c1C(=O)c1c(O)c3c(c(O)c1C2=O)C[C@@](O)(C(C)=O)C[C@@H]3O[C@H]1C[C@H](N)[C@H](O)[C@H](C)O1` the Potency was “inactive”.
With `CC1(C)OC[C@@H](COC(=O)CCc2ccc(OC[C@@H](O)CNCCNC(=O)N3CCOCC3)cc2)O1` the “activity change, negative = inhibition” value was -19.9% (inactive).
With `CC(=O)Nc1c(I)cc(I)c(C(=O)O)c1I` the “activity change, negative = inhibition” value was -35.7% (inactive).

Test: A High-Content qHTS Against Drug Library for the Identification of Small Molecules that Inhibit DYT1 Early Onset Primary Dystonia-Associated Cell Pathology (AID 1645839); further: potency means the concentration at half of the fitted maximal effect
Settings: HEK293 Flp-In EGFP-delE TorsinA, punctate imaging, 48 h; series mostly up to 46.1 µM; % pathology change, negative = correction: at the top concentration
How it was run: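 Induced EGFP-delE TorsinA cells are imaged after 48 h of compound treatment. Punctate fusion-protein distribution gives the %pathology value, while nuclei counts flag toxicity. Wild-type EGFP-hTOR1A cells define the normal pattern.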
In the case of `NCCc1ccn[nH]1`, the “% pathology change, negative = correction” value (from here on “% pathology change”) is reported as 16.8% (inactive).
For `CN1[C@@H]2CC[C@H]1CC(OC(=O)c1c[nH]c3ccccc13)C2` (stereo partly drawn), the “% pathology change” value was -17.8% (inactive).
For `CCOc1ccc2nc3cc(N)ccc3c(N)c2c1`, the “% pathology change” value was 0.465% (inactive).
With `CCCN1CCCC[C@H]1C(=O)Nc1c(C)cccc1C` the “% pathology change” value was 0.935% (inactive).
With `Cc1ccc(C(=O)C(C)CN2CCCCC2)cc1` (stereo not drawn) the “% pathology change” value was -6.43% (inactive).
With `CCN(CC)CCNC(=O)COc1ccc(Cl)cc1` the “% pathology change” value was -2.74% (inactive).
For `Cc1ccnc(NS(=O)(=O)c2ccc(N)cc2)n1`, the “% pathology change” value was -2.44% (inactive).
With `CCCSS/C(CCO)=C(\C)N(C=O)Cc1cnc(C)nc1N` the “% pathology change” value was 13.2% (inactive).
For `Cc1c2oc3c(C)ccc(C(=O)N[C@@H]4C(=O)N[C@H](C(C)C)C(=O)N5CCC[C@H]5C(=O)N(C)CC(=O)N(C)[C@@H](C(C)C)C(=O)O[C@@H]4C)c3nc-2c(C(=O)N[C@@H]2C(=O)N[C@H](C(C)C)C(=O)N3CCC[C@H]3C(=O)N(C)CC(=O)N(C)[C@@H](C(C)C)C(=O)O[C@@H]2C)c(N)c1=O` (I: T[dV]P[Sar][NMeV] / II: T[dV]P[Sar][NMeV]; ester I:1-I:C, II:1-II:C; linker I:N-II:N via Actinocin(9to1)), the “% pathology change” value was -85.7% (inactive).
In the case of `OC[C@@H](O)[C@@H](O[C@@H]1O[C@H](CO)[C@H](O)[C@H](O)[C@H]1O)[C@H](O)[C@@H](O)CO`, the “% pathology change” value is reported as 7.65% (inactive).
For `COc1ccc(C2C(=O)c3ccccc3C2=O)cc1`, the “% pathology change” value was -0.353% (inactive).
With `Cc1c(N(C)CS(=O)(=O)O)c(=O)n(-c2ccccc2)n1C` the “% pathology change” value was 14.7% (inactive).
In the case of `CCC(=O)c1c(O)cc(O)cc1O`, the “% pathology change” value is reported as -7.1% (inactive).
With `C[C@H](CCC(=O)O)[C@H]1CC[C@H]2[C@@H]3C(=O)C[C@@H]4CC(=O)CC[C@]4(C)[C@H]3CC(=O)[C@]12C` the “% pathology change” value was 5.71% (inactive).
For `CCOc1ccc(NC(=O)CC(C)O)cc1` (stereo not drawn), the “% pathology change” value was 10.3% (inactive).
For `CCCCC1=NC2(CCCC2)C(=O)N1Cc1ccc(-c2ccccc2-c2nn[nH]n2)cc1`, the “% pathology change” value was -10.9% (inactive).
In the case of `N[C@@H](CCC(=O)N[C@@H](CS)C(=O)NCC(=O)O)C(=O)O`, the “% pathology change” value is reported as 15.3% [at 19.1 µM] (inactive).
In the case of `O=S1(=O)c2cccc3cccc(c23)N1CCCN1CCN(c2ccc(F)cc2)CC1`, the “% pathology change” value is reported as -25.7% (inactive).
In the case of `COC(=O)CCc1ccc(OCC(O)CNC(C)C)cc1` (stereo not drawn), the “% pathology change” value is reported as 15.1% (inactive).
In the case of `Cc1c(F)c(N2CCNC(C)C2)cc2c1c(=O)c(C(=O)O)cn2C1CC1` (stereo not drawn), the “% pathology change” value is reported as 0.175% (inactive).
In the case of `CC(O)C(=O)O` (stereo not drawn), the “% pathology change” value is reported as 8.05% (inactive).
For `COc1cc(C(=S)N2CCOCC2)cc(OC)c1OC`, the “% pathology change” value was 1.66% (inactive).
In the case of `Cc1ncc(CSSCc2cnc(C)c(O)c2CO)c(CO)c1O`, the “% pathology change” value is reported as 10.9% (inactive).
With `CCn1cc(C(=O)O)c(=O)c2cnc(N3CCCC3)nc21` the % pathology change, negative = correction was 0.401% [at 9.22 µM] (inactive).
With `CN=C(NC#N)Nc1ccc(C2=NNC(=O)CC2C)cc1` (stereo not drawn) the “% pathology change” value was -0.394% (inactive).
In the case of `Cc1cccc(C)c1NC(=O)CN1CCN(CCCC(c2ccc(F)cc2)c2ccc(F)cc2)CC1`, the “% pathology change” value is reported as 10.2% (inactive).
In the case of `CN1C(CCl)Nc2cc(Cl)c(S(N)(=O)=O)cc2S1(=O)=O` (stereo not drawn), the “% pathology change” value is reported as 8.93% (inactive).
In the case of `CC(O)(P(=O)(O)O)P(=O)(O)O`, the “% pathology change” value is reported as 14.5% (inactive).
In the case of `c1ccc(CNCCNCc2ccccc2)cc1`, the “% pathology change” value is reported as -18.5% (inactive).
With `COc1c(C)c2c(c(O)c1C/C=C(\C)CCC(=O)O)C(=O)OC2` the “% pathology change” value was 1.31% (inactive).
With `CCC(C(=O)OCCN(CC)CC)c1ccccc1` (stereo not drawn) the “% pathology change” value was 0.942% (inactive).
For `CC(=O)N/N=C/c1ccc([N+](=O)[O-])o1`, the “% pathology change” value was -3.76% (inactive).
With `Oc1cc(O)c2c(c1)O[C@H](c1ccc(O)c(O)c1)[C@H](O)C2` the “% pathology change” value was -20.5% (inactive).
With `COc1cccc2c1C(=O)c1c(O)c3c(c(O)c1C2=O)C[C@@](O)(C(C)=O)C[C@@H]3O[C@H]1C[C@H](N)[C@H](O)[C@H](C)O1` the Potency was 1580 nM (active).
With `CC1(C)OC[C@@H](COC(=O)CCc2ccc(OC[C@@H](O)CNCCNC(=O)N3CCOCC3)cc2)O1` the “% pathology change” value was -5.06% (inactive).
For `CC(=O)Nc1c(I)cc(I)c(C(=O)O)c1I`, the “% pathology change” value was 5.77% (inactive).
